According to PubChem BioAssay (NCATS):
Results filed as inconclusive are left out. The source made the active and inactive calls. Unless noted, calls follow the shape of the dose curve; as a rule, active = well fitted curve in the direction sought with a large enough effect; inconclusive = small, poorly fitted or top-dose-only effect, or another doubt; inactive = no such curve, though single readings can be large; an effect the other way counts as inactive or inconclusive.

Tests used:
[1] = P-glycoprotein substrates identified in KB-8-5-11 adenocarcinoma cell line, qHTS therapeutic library screen (AID 1346987); also: nearly all actives have a fitted effect of over 65% in size; also: potency is read from the fitted curve at half-maximal effect; as to activity change, negative = cytotoxicity: % is scaled to controls: 0 for no effect and ±100 for the full control effect
Method in brief: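 Human cervical adenocarcinoma KB-8-5-11 cells, selected in colchicine to over-express P-gp and assayed without it, were exposed for 72 h to titrated compounds. An ATP-based luminescent viability signal gave AC50.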

[2] = tested on: Zika virus NS2B-NS3 protease (unlinked complex); assay: Primary screen GU Rhodamine qHTS for Zika virus inhibitors: Unlinked NS2B-NS3 protease assay (AID 1347159); also: % is scaled to controls: 0 for no effect and ±100 for the full control effect; nearly all actives have a fitted effect of over 60% in size
Method in brief: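 Percent inhibition came from the 15-min rise in Rhodamine110 fluorescence (1.5 microM substrate, ~15% conversion), normalized to no-inhibitor and no-enzyme wells and Hill-fitted. Unlinked protease, 25 nM, pH 8.0 Tris buffer; compounds up to 114 microM, 15-min preincubation.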

CRL-7250 [3] = assay: Cytotoxic Profiling of Annotated Libraries Using Quantitative High-Throughput Screening (AID 1296008); settings: Five cell lines viability, CellTiter-Glo ATP luminescence, 48-72 h; max response: stronger effect = lower value; also: nearly all actives have a fitted effect of over 60% in size; also: potency is read from the fitted curve at half-maximal effect; as to max response: % is scaled to controls: 0 for no effect and ±100 for the full control effect
Method in brief: (§1)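 Compounds were pin-transferred onto cells and incubated 48 or 72 hr at 37 degree Celsius, 95% humidity. CellTiter-Glo was added, plates sat 10 min at room temperature, then ATP-coupled luminescence was imaged as the viability read-out.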

KB-3-1 = assay: as above; settings: Five cell lines viability, CellTiter-Glo ATP luminescence, 48-72 h; max response: stronger effect = lower value
Method in brief: as §1

NIH3T3 = assay: qHTS assay to identify novel small-molecules to repurpose for Merkel cell carcinoma treatment (AID 1296009); settings: MCC and control cell lines, CellTiter-Glo viability, 72 h; at 44.8 µM (top of the series) unless noted; also: nearly all actives have a fitted effect of over 60% in size
Method in brief: (§2)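 Luminescence from CellTiter-Glo, read 10 min after addition at room temperature, reported viability following a 72 hr, 37 degree celsius treatment with NPC or MIPE compounds in titration; values normalized to plate controls.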

[4] = Primary qHTS for inhibitors of nuclear receptor binding SET domain protein 2 (NSD2) in an isogenic RCH-ACV NSD2 p.E1099K mutant (9B) (AID 1645876); also: nearly all actives have a fitted effect of over 70% in size; also: potency is read from the fitted curve at half-maximal effect; as to activity change, negative = viability loss: % is scaled to controls: 0 for no effect and ±100 for the full control effect
HACAT = assay: qHTS assay to identify novel small-molecules to repurpose for Merkel cell carcinoma treatment (AID 1296009); settings: MCC and control cell lines, CellTiter-Glo viability, 72 h; at 44.8 µM (top of the series) unless noted; also: nearly all actives have a fitted effect of over 60% in size
Method in brief: as §2

HeLa = assay: Primary qHTS to identify gynecologic anti-cancer compounds using libraries of approved drugs and bioactive compounds (AID 1345084); settings: Gynecologic cancer cell panel viability, ATPlite luminescence, 48 h; series mostly up to 57.5 µM; also: nearly all actives have a fitted effect of over 55% in size; also: potency is read from the fitted curve at half-maximal effect; as to activity change, negative = cytotoxicity: % is scaled to controls: 0 for no effect and ±100 for the full control effect
Method in brief: (§3)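 Luminescence from the ATPlite ATP-monitoring reagent indicates viable cell number; lower signal means cytotoxicity. Cells received compound 16 h after seeding and were exposed for 48 h across five concentrations.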

SKOV3 = assay: as above; settings: Gynecologic cancer cell panel viability, ATPlite luminescence, 48 h; series mostly up to 57.5 µM
Method in brief: as §3

[5] = Primary qHTS for inhibitors of nuclear receptor binding SET domain protein 2 (NSD2) in an RCH-ACV wild type WT cells (2C) (AID 1645877); also: nearly all actives have a fitted effect of over 70% in size; also: potency is read from the fitted curve at half-maximal effect
CRL-7250 [6] = assay: qHTS assay to identify novel small-molecules to repurpose for Merkel cell carcinoma treatment (AID 1296009); settings: MCC and control cell lines, CellTiter-Glo viability, 72 h; series mostly up to 92 µM; also: nearly all actives have a fitted effect of over 60% in size
Method in brief: as §2

[7] = P-glycoprotein substrates identified in KB-3-1 adenocarcinoma cell line, qHTS therapeutic library screen (AID 1346986); also: nearly all actives have a fitted effect of over 60% in size
Method in brief: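 Using luminescence to quantify ATP, parental and P-gp-overexpressing KB cells were compared after 72 h compound titration. KB-8-5-11 was also run with the P-gp inhibitor tariquidar.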

[8] = target: Cytochrome P450 2D6 (Homo sapiens) (UniProt P10635); assay: Cytochrome P450 family 2 subfamily D member 6 (CYP2D6) small molecule antagonists: luciferase biochemical (cell-free) qHTS assay (AID 1645840; active = well fitted curve in the direction sought with a large enough effect in the repeat runs; an effect the other way counts as inactive or inconclusive; also: nearly all actives have a fitted effect of over 55% in size; also: potency is read from the fitted curve at half-maximal effect)
Method in brief: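 P450-Glo CYP2D6 system: proluciferin substrate converted by enzyme to luciferin, read by luminescence proportional to activity. Enzyme-substrate mix with compound 10 min at room temperature, then NADPH regeneration 1 h before detection reagent.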

[9] = target: Catechol O-methyltransferase (Homo sapiens) (UniProt P21964); assay: Confirmatory Screen for Target Class Profiling of Small Molecule Inhibitors of Methyltransferases (AID 1745852); settings: MTase-Glo luminescence, SAH detection, recombinant enzyme; measured here: COMT max response; stronger effect = lower value
[10] = target: Guanidinoacetate N-methyltransferase (Homo sapiens) (UniProt Q14353); assay: as above; settings: activity change, negative = inhibition: at 57.3 µM (top of the series) unless noted
[11] = target: Nicotinamide N-methyltransferase (Homo sapiens) (UniProt P40261); assay: as above; settings: MTase-Glo luminescence, SAH detection, recombinant enzyme; measured here: NNMT max response; stronger effect = lower value
[12] = target: Phenylethanolamine N-methyltransferase (Homo sapiens) (UniProt P11086); assay: as above; settings: MTase-Glo luminescence, SAH detection, recombinant enzyme; measured here: PNMT max response; stronger effect = lower value
Chain of Phenylethanolamine N-methyltransferase (Homo sapiens) (P11086 whole entry, looked up): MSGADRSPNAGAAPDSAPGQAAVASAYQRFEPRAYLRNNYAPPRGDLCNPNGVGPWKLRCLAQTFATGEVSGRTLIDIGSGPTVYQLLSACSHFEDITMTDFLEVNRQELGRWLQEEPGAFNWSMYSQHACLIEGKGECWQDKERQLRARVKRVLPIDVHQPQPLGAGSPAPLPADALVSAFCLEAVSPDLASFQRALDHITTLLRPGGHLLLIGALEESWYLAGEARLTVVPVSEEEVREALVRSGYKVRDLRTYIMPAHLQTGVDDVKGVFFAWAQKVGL

Chain of Cytochrome P450 2D6 (Homo sapiens) (P10635 whole entry, looked up): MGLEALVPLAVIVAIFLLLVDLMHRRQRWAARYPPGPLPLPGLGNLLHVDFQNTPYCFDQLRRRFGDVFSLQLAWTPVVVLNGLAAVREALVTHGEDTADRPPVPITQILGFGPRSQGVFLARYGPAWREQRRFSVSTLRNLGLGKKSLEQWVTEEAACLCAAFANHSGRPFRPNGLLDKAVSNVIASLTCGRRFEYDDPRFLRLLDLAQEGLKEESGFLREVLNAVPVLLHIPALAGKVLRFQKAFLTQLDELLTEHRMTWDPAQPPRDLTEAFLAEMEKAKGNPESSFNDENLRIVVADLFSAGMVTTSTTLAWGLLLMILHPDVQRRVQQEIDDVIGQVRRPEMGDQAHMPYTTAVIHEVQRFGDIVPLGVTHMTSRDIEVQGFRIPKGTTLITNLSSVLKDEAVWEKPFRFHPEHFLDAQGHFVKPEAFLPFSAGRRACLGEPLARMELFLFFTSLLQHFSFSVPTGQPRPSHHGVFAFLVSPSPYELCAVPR
Chain of Nicotinamide N-methyltransferase (Homo sapiens) (P40261 whole entry, looked up): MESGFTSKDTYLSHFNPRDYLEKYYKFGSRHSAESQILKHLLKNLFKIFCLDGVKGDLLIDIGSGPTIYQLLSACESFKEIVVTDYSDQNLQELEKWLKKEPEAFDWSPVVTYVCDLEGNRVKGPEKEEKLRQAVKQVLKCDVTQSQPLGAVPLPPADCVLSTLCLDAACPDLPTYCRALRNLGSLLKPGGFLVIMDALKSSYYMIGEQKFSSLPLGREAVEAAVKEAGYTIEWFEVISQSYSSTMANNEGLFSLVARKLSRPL
Chain of Catechol O-methyltransferase (Homo sapiens) (P21964 whole entry, looked up): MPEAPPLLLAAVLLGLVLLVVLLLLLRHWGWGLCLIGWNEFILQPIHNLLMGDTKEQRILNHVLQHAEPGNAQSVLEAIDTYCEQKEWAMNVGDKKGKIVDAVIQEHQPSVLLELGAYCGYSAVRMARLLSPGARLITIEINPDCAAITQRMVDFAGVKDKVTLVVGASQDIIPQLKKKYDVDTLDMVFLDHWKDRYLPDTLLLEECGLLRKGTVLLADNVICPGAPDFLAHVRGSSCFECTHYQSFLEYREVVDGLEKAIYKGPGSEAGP

C[C@H]1CC[C@@H]2[C@@H](C)[C@H]3[C@H](C[C@H]4[C@@H]5CC=C6CC(O[C@@H]7O[C@H](CO)[C@@H](O)[C@H](O[C@@H]8O[C@H](CO)[C@@H](O)[C@H](O)[C@H]8O)[C@@H]7O[C@@H]7O[C@@H](C)[C@H](O)[C@@H](O)[C@H]7O)CC[C@]6(C)[C@H]5CC[C@]34C)N2C1 (some centres not stated)
inactive: outcome [1] inactive [at 9.29 µM] | Potency [2] | max response (CRL-7250 [3]) -16.5% | max response (KB-3-1) 2.33% | outcome (NIH3T3) inactive [at 9.27 µM]

C/C=C(\C)C(=O)OC1C2C3(C)CCC(OC4CC(OC)C(OC5OC(C)C(O)C(OC)C5O)C(C)O4)CC3CCC23OC32CCC(C(C)=O)C2(C)C1OC(=O)/C(C)=C/C (configuration not stated)
inactive: activity change, negative = cytotoxicity [1] -5.07% [at 9.29 µM] | Potency [2] | activity change, negative = viability loss [4] -17.6% [at 9.23 µM] | max response (CRL-7250 [3]) -2.9% | max response (KB-3-1) -21.8% | outcome (HACAT) inactive [at 9.27 µM] | activity change, negative = cytotoxicity (HeLa) 13% [at 11.6 µM] | activity change, negative = cytotoxicity (SKOV3) -30.2% [at 11.6 µM]

CN1C(=O)N(c2ccc(C#N)c(C(F)(F)F)c2)C(=O)[C@@]1(CO)c1ccccc1
inactive: Potency [1] | Potency [2] | Potency [5] | outcome (CRL-7250 [3]) | Potency (CRL-7250 [6]) | Potency (HeLa) | Potency (SKOV3)

COC(=O)[C@@]1(C)C(=O)C=C[C@]2(C)c3c(O)cc(C(C)C)cc3[C@H](O)[C@@H](OC(C)=O)C12 (some centres not stated)
inactive: Potency [1] | Potency [2] | outcome (CRL-7250 [3]) | Potency (CRL-7250 [6]) | outcome (HACAT) inactive [at 17.4 µM] | Potency (HeLa) | Potency (SKOV3)

C=C1CC[C@H]2[C@@H](/C=C(\C)C(=O)[C@@]3(OC(C)=O)C[C@H](C)[C@H](OC(=O)c4ccccc4)[C@@H]3[C@H]1OC(C)=O)C2(C)C
inactive: Potency [1] | Potency [2] | max response (CRL-7250 [3]) 1.55% | max response (KB-3-1) 4.96% | Potency (HeLa) | Potency (SKOV3)

C[C@]12CC[C@@H](O)C[C@@H]1CC[C@@H]1[C@@H]2CC[C@]2(C)C(=O)[C@@H](Br)C[C@@H]12
active: Potency [4] 6.49 µM | Potency [5] 10.3 µM
inactive: Potency [2] | max response (CRL-7250 [3]) -20.8% | max response (KB-3-1) 9.47% | outcome (HACAT) | Potency (HeLa) | Potency (SKOV3)

CCCN(CCC)CCc1ccc(OC)c(OCCc2ccccc2)c1
inactive: Potency [7] | Potency [1] | Potency [2] | max response (CRL-7250 [3]) 3.48% | outcome (KB-3-1) | Potency (HeLa) | Potency (SKOV3)
active: Potency [8] 0.213 µM

CCC(C)C1NC(=O)C(C(C)=O)=C1O (configuration not stated)
inactive: max response (CRL-7250 [3]) -9.18% | max response (KB-3-1) -22.8% | outcome (HACAT) inactive [at 92 µM] | Potency (HeLa) | Potency (SKOV3)

CC1CCCC(O)CCC/C=C/c2cc(O)cc(O)c2C(=O)O1 (configuration not stated)
inactive: Potency [7] | Potency [1] | max response (CRL-7250 [3]) -5.57% | outcome (KB-3-1) | Potency (HeLa) | Potency (SKOV3)
active: Potency [5] 11.3 µM

O=S(=O)(c1ccccc1F)N1CCOc2c(N3CCNCC3)cccc21
inactive: Potency [7] | Potency [1] | Potency [2] | Potency [8] | max response (CRL-7250 [3]) 2.13% | outcome (KB-3-1) | outcome (HACAT) | Potency (HeLa) | Potency (SKOV3)

CO[C@H]1C[C@H](O[C@H]2CC[C@]3(C=O)[C@H]4CC[C@]5(C)[C@@H](C6=CC(=O)OC6)CC[C@]5(O)[C@@H]4CC[C@]3(O)C2)O[C@H](C)[C@H]1O
active: Potency [1] 0.126 µM | Potency [4] 0.0399 µM | Potency (CRL-7250 [3]) 0.112 µM | Potency (KB-3-1) 0.126 µM | Potency (HeLa) 0.141 µM | Potency (SKOV3) 0.141 µM
inactive: Potency [2] | outcome (NIH3T3) inactive [at 17.4 µM]

O=C(N[C@H]1CN2CCC1CC2)c1cc2cccc(Cl)c2s1
active: Potency [8] 16.9 µM
inactive: Potency [2] | max response (CRL-7250 [3]) -12.3% | max response (KB-3-1) 2.28% | Potency (HeLa) | Potency (SKOV3)

Cc1cccc(NC(=O)NC2N=C(c3ccccc3)c3ccccc3N(CC(=O)c3ccccc3C)C2=O)c1 (configuration not stated)
inactive: Potency [1] | Potency [8] | max response (CRL-7250 [3]) 0.833% | outcome (HACAT) | outcome (NIH3T3) | Potency (HeLa) | Potency (SKOV3)

Oc1ccc2c(c1)C13CCCC[C@H]1[C@@H](C2)N(CC1CCC1)CC3
inactive: max response (CRL-7250 [3]) -16.2% | max response (KB-3-1) -12.4% | outcome (HACAT) | Potency (HeLa)
-6.87%: activity change, negative = inhibition [10]
active: Potency [4] 23 µM | Potency [5] 23 µM
-13.8%: activity [11]
-7.17%: activity [12]
-7.63%: activity [9]

O=C(C[C@@H]1NCCC[C@H]1O)Cn1cnc2ccccc2c1=O
active: Potency [1] 0.259 µM | Potency [4] 0.129 µM | Potency [5] 0.145 µM | Potency (CRL-7250 [3]) 0.231 µM | Potency (KB-3-1) 0.259 µM | Potency (HeLa) 1.78 µM

COC(=O)C12C(=O)C(C)(O)C(=O)C1(C)C(C)=CC1C3(C=O)CCC(OC(C)=O)C(C)(C)C3CCC12C (configuration not stated)
inactive: Potency [1] | max response (CRL-7250 [3]) -2.11% | max response (KB-3-1) 6.36% | Potency (SKOV3)

CC(O)(c1ccccc1)C(Cc1ccc(Cl)cc1)n1cncn1 (configuration not stated)
inactive: Potency [1] | Potency [2] | max response (CRL-7250 [3]) 0.336% | max response (KB-3-1) -4.41% | outcome (HACAT) | Potency (SKOV3)

CC1=CC2/C=C(\C)CCC(O)C(O)/C=C/C(=O)OC23C(=O)NC(CC(C)C)C3C1C (configuration not stated)
active: Potency [4] 8.93 µM
inactive: Potency [1] | max response (CRL-7250 [3]) -26.9% | max response (KB-3-1) 9.99% | outcome (HACAT) inactive [at 17.4 µM] | Potency (HeLa)

CCC1CN2CCC3(C(=O)Nc4cccc(O)c43)C2CC1/C(=C/OC)C(=O)OC (configuration not stated)
inactive: Potency [1] | Potency [2] | Potency [4] | Potency [5] | max response (CRL-7250 [3]) -15.5% | max response (KB-3-1) -16.6% | outcome (HACAT) inactive [at 17.4 µM] | Potency (HeLa) | Potency (SKOV3)
